Drawing on ChEMBL document CHEMBL1961873, “Compounds: GSK PKIS; Assays: Nanosyn kinase panel” (2012), this text covers inhibition for 14 compounds.

Structures are written as SMILES.

In the first assay the target is T1, Serine/threonine-protein kinase Chk1 (Homo sapiens) (UniProt O14757).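 Also: mean inhibition of CHEK1, part of the GSK PKIS profiling set.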
T1 sequence (whole entry): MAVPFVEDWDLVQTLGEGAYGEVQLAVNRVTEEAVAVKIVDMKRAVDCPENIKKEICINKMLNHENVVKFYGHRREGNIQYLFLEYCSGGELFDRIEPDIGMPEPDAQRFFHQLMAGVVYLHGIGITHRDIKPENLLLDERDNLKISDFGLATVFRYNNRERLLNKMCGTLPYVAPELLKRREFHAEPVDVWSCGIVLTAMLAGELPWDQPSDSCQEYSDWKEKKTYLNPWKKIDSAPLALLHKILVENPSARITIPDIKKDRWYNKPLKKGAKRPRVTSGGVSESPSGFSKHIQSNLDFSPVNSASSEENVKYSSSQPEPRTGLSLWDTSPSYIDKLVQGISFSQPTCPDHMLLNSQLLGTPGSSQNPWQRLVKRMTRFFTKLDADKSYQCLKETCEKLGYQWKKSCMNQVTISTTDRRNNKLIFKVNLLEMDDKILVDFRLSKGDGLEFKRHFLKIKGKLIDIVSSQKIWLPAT
The note with it: at 1 µM.
By inhibition is commonly meant the drop in the measured response relative to a control, in per cent. With `CCn1c(-c2nonc2N)nc2c(C#CCN)ncc(OCCCN)c21`, the inhibition was 0.26%.

With `NS(=O)(=O)c1ccc(N/C=C2\C(=O)Nc3ccc4ncsc4c32)cc1`, the inhibition is 33%.

For the compound `COc1cc(C=NNc2ncnc3c2cnn3Cc2ccccc2)ccc1O`, the inhibition is -3.22%.

Regarding `Fc1ccc(-c2ncn(C3CCNCC3)c2-c2ccnc(Oc3ccccc3)n2)cc1`, the inhibition worked out at 0.04%.

As to `COc1cccc(-n2ncc3c(N/N=C/c4ccncc4)ncnc32)c1`, the inhibition was found to be 5.7%.

For the compound `CCn1c(-c2nonc2N)nc2c(C#CC(C)(C)O)nc(O[C@@H](CN)c3ccccc3)cc21`, the inhibition amounted to 31.1%.

`NC(=O)c1sc(-n2cnc3cc(C(F)(F)F)ccc32)cc1OCc1ccccc1Br`: the inhibition came to 0.96%.

On to `NS(=O)(=O)c1ccc(-c2ccc3c(NC(=O)C4CC4)n[nH]c3c2)cc1`, for which the inhibition is 4.16%.

For the compound `Nc1nonc1-c1nc2cnccc2n1C1CCCCC1`, the inhibition amounted to 1.88%.

For `Cc1cc(-c2ccco2)cc(C)c1/C=C/c1cncc(-c2nn[nH]n2)c1`, the inhibition is -1.92%.

Consider `CCn1c(-c2nonc2N)nc2c(C#CC(C)(C)O)ncc(OC[C@@H]3CCCN3)c21`, for which the inhibition turned out to be 2.95%.

Regarding `COc1cccc(COc2cc(-n3cnc4ccccc43)sc2C(N)=O)c1`, the inhibition was -2.21%.

For the compound `CCn1c(-c2nonc2N)nc2c(C#CC(C)(C)O)ncc(OCC3CCNCC3)c21`, the inhibition amounted to 5.91%.

The target in the next assay is Serine/threonine-protein kinase Chk2 (Homo sapiens) (UniProt O96017). The note with it: at 0.1 µM.
Serine/threonine-protein kinase Chk2 (Homo sapiens), sequence (O96017 whole entry): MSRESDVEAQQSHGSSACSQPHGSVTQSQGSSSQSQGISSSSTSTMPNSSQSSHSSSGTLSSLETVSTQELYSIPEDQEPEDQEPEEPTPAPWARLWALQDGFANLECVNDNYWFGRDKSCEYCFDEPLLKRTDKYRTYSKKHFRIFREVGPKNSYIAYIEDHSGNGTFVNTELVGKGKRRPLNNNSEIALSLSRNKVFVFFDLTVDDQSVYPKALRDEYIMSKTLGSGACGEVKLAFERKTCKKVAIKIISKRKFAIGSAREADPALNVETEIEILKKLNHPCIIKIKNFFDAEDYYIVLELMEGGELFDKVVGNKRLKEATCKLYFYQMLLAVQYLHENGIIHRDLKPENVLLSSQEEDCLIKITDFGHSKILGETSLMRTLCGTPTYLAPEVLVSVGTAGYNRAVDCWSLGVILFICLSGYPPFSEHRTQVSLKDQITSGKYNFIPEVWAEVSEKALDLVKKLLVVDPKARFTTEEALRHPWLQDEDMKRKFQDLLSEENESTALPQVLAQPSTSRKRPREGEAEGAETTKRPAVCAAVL
For the compound `CCn1c(-c2nonc2N)nc2c(C#CCN)ncc(OCCCN)c21`, the inhibition is -1.17%.

Consider `NS(=O)(=O)c1ccc(N/C=C2\C(=O)Nc3ccc4ncsc4c32)cc1`, for which the inhibition was determined as 4.73%.

Regarding `COc1cc(C=NNc2ncnc3c2cnn3Cc2ccccc2)ccc1O`, the inhibition is -3.42%.

For the compound `Fc1ccc(-c2ncn(C3CCNCC3)c2-c2ccnc(Oc3ccccc3)n2)cc1`, the inhibition was found to be 1.16%.

`COc1cc2c(cc1Nc1nc(Nc3ccsc3C(N)=O)c3cc[nH]c3n1)N(C(=O)CN(C)C)CCC2`: the inhibition came out at 2.31%.

Take `COc1cccc(-n2ncc3c(N/N=C/c4ccncc4)ncnc32)c1`: the inhibition came to 2.56%.

With `CCn1c(-c2nonc2N)nc2c(C#CC(C)(C)O)nc(O[C@@H](CN)c3ccccc3)cc21`, the inhibition was 2.31%.

In the case of `NC(=O)c1sc(-n2cnc3cc(C(F)(F)F)ccc32)cc1OCc1ccccc1Br`, the inhibition worked out at 1.22%.

For `NS(=O)(=O)c1ccc(-c2ccc3c(NC(=O)C4CC4)n[nH]c3c2)cc1`, the inhibition worked out at 1.56%.

With `Nc1nonc1-c1nc2cnccc2n1C1CCCCC1`, the inhibition was -2%.

As for `Cc1cc(-c2ccco2)cc(C)c1/C=C/c1cncc(-c2nn[nH]n2)c1`, the inhibition is -0.74%.

Turning to `CCn1c(-c2nonc2N)nc2c(C#CC(C)(C)O)ncc(OC[C@@H]3CCCN3)c21`, the inhibition was 0.37%.

Take `COc1cccc(COc2cc(-n3cnc4ccccc43)sc2C(N)=O)c1`: the inhibition is -0.72%.

With `CCn1c(-c2nonc2N)nc2c(C#CC(C)(C)O)ncc(OCC3CCNCC3)c21`, the inhibition was 2.91%.

For the next assay the target is unchanged. As to conditions: at 1 µM.
`CCn1c(-c2nonc2N)nc2c(C#CCN)ncc(OCCCN)c21`: the inhibition was 0.23%.

For the compound `NS(=O)(=O)c1ccc(N/C=C2\C(=O)Nc3ccc4ncsc4c32)cc1`, the inhibition is 19.1%.

Take `COc1cc(C=NNc2ncnc3c2cnn3Cc2ccccc2)ccc1O`: the inhibition is -3.47%.

As to `Fc1ccc(-c2ncn(C3CCNCC3)c2-c2ccnc(Oc3ccccc3)n2)cc1`, the inhibition came to 1.46%.

With `COc1cc2c(cc1Nc1nc(Nc3ccsc3C(N)=O)c3cc[nH]c3n1)N(C(=O)CN(C)C)CCC2`, the inhibition stood at 11.8%.

As to `COc1cccc(-n2ncc3c(N/N=C/c4ccncc4)ncnc32)c1`, the inhibition is 4.89%.

`CCn1c(-c2nonc2N)nc2c(C#CC(C)(C)O)nc(O[C@@H](CN)c3ccccc3)cc21`: the inhibition was determined as 26.7%.

On to `NC(=O)c1sc(-n2cnc3cc(C(F)(F)F)ccc32)cc1OCc1ccccc1Br`, for which the inhibition came to 0.32%.

As for `NS(=O)(=O)c1ccc(-c2ccc3c(NC(=O)C4CC4)n[nH]c3c2)cc1`, the inhibition is 2.29%.

As to `Nc1nonc1-c1nc2cnccc2n1C1CCCCC1`, the inhibition is -1.47%.

On to `Cc1cc(-c2ccco2)cc(C)c1/C=C/c1cncc(-c2nn[nH]n2)c1`, for which the inhibition is -0.4%.

`CCn1c(-c2nonc2N)nc2c(C#CC(C)(C)O)ncc(OC[C@@H]3CCCN3)c21`: the inhibition was determined as 1.08%.

In the case of `COc1cccc(COc2cc(-n3cnc4ccccc43)sc2C(N)=O)c1`, the inhibition was -0.59%.

As for `CCn1c(-c2nonc2N)nc2c(C#CC(C)(C)O)ncc(OCC3CCNCC3)c21`, the inhibition stood at 6.65%.

For another assay, the target named is Death-associated protein kinase 1 (Homo sapiens) (UniProt P53355). The note with it: at 0.1 µM.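 Also: reported figure is the mean inhibition of DAPK1.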
Death-associated protein kinase 1 (Homo sapiens), sequence (P53355 whole entry, looked up): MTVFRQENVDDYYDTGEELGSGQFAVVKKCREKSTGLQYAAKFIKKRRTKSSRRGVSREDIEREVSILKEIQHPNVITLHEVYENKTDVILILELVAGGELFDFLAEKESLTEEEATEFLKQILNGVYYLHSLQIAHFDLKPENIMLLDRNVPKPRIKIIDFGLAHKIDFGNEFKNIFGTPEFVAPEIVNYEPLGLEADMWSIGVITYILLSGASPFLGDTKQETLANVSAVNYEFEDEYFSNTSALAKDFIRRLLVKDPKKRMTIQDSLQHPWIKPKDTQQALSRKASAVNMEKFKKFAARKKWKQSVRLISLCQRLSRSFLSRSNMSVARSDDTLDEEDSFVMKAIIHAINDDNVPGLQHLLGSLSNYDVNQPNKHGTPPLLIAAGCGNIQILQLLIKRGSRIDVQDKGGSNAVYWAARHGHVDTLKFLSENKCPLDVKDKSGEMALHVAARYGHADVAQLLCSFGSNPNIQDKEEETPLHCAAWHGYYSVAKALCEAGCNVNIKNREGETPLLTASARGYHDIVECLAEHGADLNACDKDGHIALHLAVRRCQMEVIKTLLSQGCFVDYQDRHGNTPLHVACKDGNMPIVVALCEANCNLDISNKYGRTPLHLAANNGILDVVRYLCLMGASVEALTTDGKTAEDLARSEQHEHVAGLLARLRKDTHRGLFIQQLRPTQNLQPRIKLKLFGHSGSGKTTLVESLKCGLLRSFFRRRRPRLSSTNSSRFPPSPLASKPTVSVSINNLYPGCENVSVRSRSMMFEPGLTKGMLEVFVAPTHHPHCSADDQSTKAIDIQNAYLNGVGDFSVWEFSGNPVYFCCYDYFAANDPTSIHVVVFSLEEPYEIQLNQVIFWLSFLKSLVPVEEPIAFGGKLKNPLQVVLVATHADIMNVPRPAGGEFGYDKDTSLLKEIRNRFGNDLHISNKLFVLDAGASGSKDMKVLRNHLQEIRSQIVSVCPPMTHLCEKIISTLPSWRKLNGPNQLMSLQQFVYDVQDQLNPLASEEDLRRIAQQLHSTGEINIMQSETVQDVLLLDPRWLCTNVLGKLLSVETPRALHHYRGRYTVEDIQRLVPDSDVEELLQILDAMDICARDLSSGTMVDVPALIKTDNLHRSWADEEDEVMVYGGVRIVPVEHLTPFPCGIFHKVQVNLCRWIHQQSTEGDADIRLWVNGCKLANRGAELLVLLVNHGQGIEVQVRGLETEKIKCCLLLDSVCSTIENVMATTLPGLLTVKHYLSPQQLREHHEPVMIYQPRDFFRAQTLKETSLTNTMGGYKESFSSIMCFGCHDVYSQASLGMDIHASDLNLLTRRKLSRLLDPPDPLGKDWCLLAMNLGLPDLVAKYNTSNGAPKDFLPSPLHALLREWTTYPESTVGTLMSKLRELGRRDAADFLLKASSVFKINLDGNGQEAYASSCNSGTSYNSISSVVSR
With `CCn1c(-c2nonc2N)nc2c(C#CCN)ncc(OCCCN)c21`, the inhibition was -2.99%.

As for `NS(=O)(=O)c1ccc(N/C=C2\C(=O)Nc3ccc4ncsc4c32)cc1`, the inhibition amounted to 5.66%.

For `COc1cc(C=NNc2ncnc3c2cnn3Cc2ccccc2)ccc1O`, the inhibition is -3.06%.

Take `Fc1ccc(-c2ncn(C3CCNCC3)c2-c2ccnc(Oc3ccccc3)n2)cc1`: the inhibition is -0.62%.

In the case of `COc1cc2c(cc1Nc1nc(Nc3ccsc3C(N)=O)c3cc[nH]c3n1)N(C(=O)CN(C)C)CCC2`, the inhibition was 2.17%.

Regarding `COc1cccc(-n2ncc3c(N/N=C/c4ccncc4)ncnc32)c1`, the inhibition came to 4.45%.

With `CCn1c(-c2nonc2N)nc2c(C#CC(C)(C)O)nc(O[C@@H](CN)c3ccccc3)cc21`, the inhibition is -0.91%.

As to `NC(=O)c1sc(-n2cnc3cc(C(F)(F)F)ccc32)cc1OCc1ccccc1Br`, the inhibition stood at 1.27%.

`NS(=O)(=O)c1ccc(-c2ccc3c(NC(=O)C4CC4)n[nH]c3c2)cc1`: the inhibition was determined as 3.27%.

With `Nc1nonc1-c1nc2cnccc2n1C1CCCCC1`, the inhibition is -1.34%.

Consider `Cc1cc(-c2ccco2)cc(C)c1/C=C/c1cncc(-c2nn[nH]n2)c1`, for which the inhibition turned out to be 1.92%.

With `CCn1c(-c2nonc2N)nc2c(C#CC(C)(C)O)ncc(OC[C@@H]3CCCN3)c21`, the inhibition came out at 1.35%.

For the compound `COc1cccc(COc2cc(-n3cnc4ccccc43)sc2C(N)=O)c1`, the inhibition worked out at 1.92%.

For `CCn1c(-c2nonc2N)nc2c(C#CC(C)(C)O)ncc(OCC3CCNCC3)c21`, the inhibition is 1.8%.
